Experimental data: PubChem BioAssay (Tox21)
Inconclusive results are not listed. The source made the active and inactive calls. Unless noted, the call rests on the fitted dose curve; in most records, active means well fitted curve in the direction sought with a large enough effect in the repeat runs; inconclusive means weak or mixed curves; inactive means no such curve, though single readings can be large; an effect the other way counts as inactive or inconclusive.

Key:
[1] = qHTS assay to test for compound auto fluorescence at 535 nm (green) in HEK293 cells (AID 720680); conditions: green autofluorescence 485/535 nm; series mostly up to 91.3 µM
[2] = qHTS assay to test for compound auto fluorescence at 460 nm (blue) in HEK293 cell free culture (AID 720681); conditions: cell-free medium, autofluorescence 405/460 nm (blue); series mostly up to 91.3 µM
Method in brief: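 Test compounds were pinned into cell-free culture medium (DMEM with 10% FBS) and fluorescence was read directly at Ex/Em 405/460 nm. Signals were expressed as fluorescence equivalents of triamterene, with DMSO vehicle as control.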

[3] = qHTS assay to test for compound auto fluorescence at 535 nm (green) in HEK293 cell free culture (AID 720682); conditions: cell-free medium, green autofluorescence 485/535 nm, hits give high values; series mostly up to 91.3 µM
Method in brief: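 Intrinsic compound fluorescence is measured in culture medium containing 10% FBS, with excitation at 485 nm and detection at 535 nm, referenced to fluorescein.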

[4] = qHTS assay to test for compound auto fluorescence at 590 nm (red) in HEK293 cell free culture (AID 720683); conditions: cell-free medium autofluorescence, Ex540/Em590 red; series mostly up to 91.3 µM
Method in brief: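 Tox21 10K library compounds were pinned into cell-free DMEM with 10% FBS and fluorescence was read at excitation 540 nm. Activity is expressed as Rose Bengal sodium equivalency.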

[5] = qHTS assay to test for compound auto fluorescence at 590 nm (red) in HepG2 cell free culture (AID 720684); conditions: cell-free medium autofluorescence, red 540/590 nm; series mostly up to 91.3 µM
Method in brief: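 Measured in medium alone (MEM containing 10% FBS) following pintool addition of compound; emission at 590 nm with 540 nm excitation, referenced to Rose Bengal sodium.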

[6] = qHTS assay to test for compound auto fluorescence at 460 nm (blue) in HepG2 cell free culture (AID 720685); conditions: Cell-free culture medium, blue autofluorescence 405/460 nm; series mostly up to 91.3 µM
Method in brief: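 Compound (23 nL) or DMSO pinned into cell-free MEM with 10% FBS; blue fluorescence read at 405/460 nm excitation/emission, expressed as auto-fluorescence equivalency to triamterene.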

[7] = qHTS assay to test for compound auto fluorescence at 535 nm (green) in HepG2 cell free culture (AID 720686); conditions: Cell-free medium, green autofluorescence 485/535 nm; series mostly up to 91.3 µM
[8] = qHTS assay to test for compound auto fluorescence at 460 nm (blue) in HepG2 cells (AID 720687); conditions: autofluorescence 405/460 nm, 1 h; series mostly up to 91.3 µM
Method in brief: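 Cells (2,000/well in MEM with 10% FBS) attached overnight at 37 C, then were exposed to compound or DMSO for 1 hr at 37 C, 5% CO2. Fluorescence read at Ex/Em 405/460 nm, expressed as triamterene-equivalent signal.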

[9] = biological target: Glucocorticoid receptor (Homo sapiens) (UniProt P04150); experiment: qHTS assay to identify small molecule agonists of the glucocorticoid receptor (GR) signaling pathway (AID 720691; active means well fitted activation curve with a large enough effect in the signal ratio in the repeat runs, not every such curve was filed as active; the % refers to the signal ratio); conditions: GR-bla HeLa, beta-lactamase reporter ratio, 18 h; series mostly up to 62.4 µM
Method in brief: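 GR-bla HeLa cells carrying a GRE-driven beta-lactamase reporter, exposed to compounds for 18 h at 37 C. Reporter activation read as fluorescence after 2 h with LiveBLAzer B/G FRET substrate at room temperature.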

[10] = biological target: Glucocorticoid receptor (Homo sapiens) (UniProt P04150); experiment: qHTS assay to identify small molecule antagonists of the glucocorticoid receptor (GR) signaling pathway (AID 720692; active means well fitted inhibition curve with a large enough effect in the signal ratio in the repeat runs, not every such curve was filed as active; the % refers to the signal ratio); conditions: GR-bla HeLa, beta-lactamase FRET ratio, dexamethasone-stimulated, 18 h; series mostly up to 58.5 µM
Method in brief: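 GR-bla HeLa cells carrying a GRE-driven beta-lactamase reporter received compound after 4 h plating, then dexamethasone (5 nM final). After 18 h at 37C, the FRET substrate was loaded for 2 h at room temperature and fluorescence read.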

[11] = qHTS assay to identify small molecule antagonists of the glucocorticoid receptor (GR) signaling pathway - cell viability counter screen (AID 720693); conditions: GR-bla HeLa viability, CellTiter-Glo luminescence, 18 h, with 5 nM dexamethasone present; series mostly up to 58.5 µM; further: nearly all actives have a fitted effect of over 55% in size
[12] = qHTS assay for identifying genotoxic compounds that show differential cytotoxicity against isogenic chicken DT40 cell lines with known DNA damage response pathways - wild type cell line (AID 743012); conditions: DT40 wild type chicken cells viability, CellTiter-Glo, 40 h; series mostly up to 68.4 µM; further: nearly all actives have a fitted effect of over 60% in size
Method in brief: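 Wild-type DT40 cells (300/well) exposed to compounds for 40 hours at 37 C/5% CO2. Viability read by CellTiter-Glo luminescence after 30 min at room temperature.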

[13] = qHTS assay for identifying genotoxic compounds that show differential cytotoxicity against isogenic chicken DT40 cell lines with known DNA damage response pathways - Rev3 mutant cell line (AID 743014); conditions: chicken DT40 Rev3-/- viability, CellTiter-Glo, 40 h; series mostly up to 68.4 µM; further: nearly all actives have a fitted effect of over 55% in size; further: potency means the concentration at half of the fitted maximal effect
[14] = qHTS assay for identifying genotoxic compounds that show differential cytotoxicity against isogenic chicken DT40 cell lines with known DNA damage response pathways - Rad54/Ku70 mutant cell line (AID 743015); conditions: DT40 Rad54/Ku70 mutant viability, CellTiter-Glo, 40 h; series mostly up to 66.8 µM; further: nearly all actives have a fitted effect of over 60% in size
[15] = qHTS assay to identify small molecule antagonists of the androgen receptor (AR) signaling pathway - cell viability counter screen (AID 743033; further: nearly all actives have a fitted effect of over 45% in size); conditions: AR-bla HEK293 viability, CellTiter-Glo luminescence, 16 h; series mostly up to 58.5 µM
[16] = qHTS assay to identify small molecule antagonists of the androgen receptor (AR) signaling pathway using the MDA cell line - cell viability counter screen (AID 743041; further: nearly all actives have a fitted effect of over 45% in size); conditions: MDA-kb2 viability, CellTiter-Fluor, 16 h, cells co-treated with R1881 androgen agonist; series mostly up to 70.3 µM
Method in brief: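 Viability counter screen run alongside the AR antagonist reporter: cells seeded 5 h before compound, R1881 added, 16 h incubation at 37C without CO2, fluorescent CellTiter-Fluor signal quantified.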

[17] = qHTS assay to identify small molecule antagonists of the thyroid receptor (TR) signaling pathway - cell viability counter screen (AID 743064); conditions: GH3.TRE-Luc viability, CellTiter-Fluor, 24 h; series mostly up to 70.3 µM; further: nearly all actives have a fitted effect of over 50% in size
Method in brief: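 Same-well viability check: GH3.TRE-Luc cells stimulated with 1 nM T3 alongside test compound for 23.5 h, followed by CellTiter-Fluor fluorescence.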

[18] = biological target: Androgen receptor (Homo sapiens) (UniProt P10275); experiment: qHTS assay to identify small molecule agonists of the androgen receptor (AR) signaling pathway using the MDA cell line (AID 743040; further: nearly all actives have a fitted effect of over 20% in size); conditions: MDA-kb2 AR-luc cells, MMTV luciferase, 16 h, hits give high values; series mostly up to 70.3 µM
Method in brief: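 Luminescence from ONE-Glo, read after 30 min at room temperature, reflects MMTV-driven luciferase in MDA-kb2 cells (AR- and GR-responsive). Treatment lasted 16 h at 37C, 0% CO2.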

[19] = biological target: Androgen receptor (Homo sapiens) (UniProt P10275); experiment: qHTS assay to identify small molecule antagonists of the androgen receptor (AR) signaling pathway (AID 743035; active means well fitted inhibition curve with a large enough effect in the signal ratio in the repeat runs, not every such curve was filed as active; the % refers to the signal ratio); conditions: HEK293 AR-UAS-bla, R1881-stimulated, beta-lactamase FRET, 16 h; series mostly up to 58.5 µM
Method in brief: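 HEK293 cells stably carrying UAS-beta-lactamase reporter, 2,000/well, given compounds plus R1881 agonist and incubated 16 h at 37C. LiveBLAzer B/G FRET substrate then added for 2 h at room temperature before fluorescence reading.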

[20] = biological target: Androgen receptor (Homo sapiens) (UniProt P10275); experiment: qHTS assay to identify small molecule agonists of the androgen receptor (AR) signaling pathway (AID 743036; active means well fitted activation curve with a large enough effect in the signal ratio in the repeat runs, with a control signal flat, not every such curve was filed as active; the % refers to the signal ratio); conditions: HEK293 AR-UAS-bla GripTite, beta-lactamase FRET ratio, 16 h; series mostly up to 62.4 µM
Method in brief: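 Agonist activity was scored by beta-lactamase reporter fluorescence in stably transfected HEK293 cells exposed to compounds for 16 h at 37C and 5% CO2. Substrate loading took 2 h at room temperature.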
On the % scale 0 is the no-effect control and ±100 the full control effect.

Chain of Androgen receptor (Homo sapiens) (P10275 whole entry, looked up): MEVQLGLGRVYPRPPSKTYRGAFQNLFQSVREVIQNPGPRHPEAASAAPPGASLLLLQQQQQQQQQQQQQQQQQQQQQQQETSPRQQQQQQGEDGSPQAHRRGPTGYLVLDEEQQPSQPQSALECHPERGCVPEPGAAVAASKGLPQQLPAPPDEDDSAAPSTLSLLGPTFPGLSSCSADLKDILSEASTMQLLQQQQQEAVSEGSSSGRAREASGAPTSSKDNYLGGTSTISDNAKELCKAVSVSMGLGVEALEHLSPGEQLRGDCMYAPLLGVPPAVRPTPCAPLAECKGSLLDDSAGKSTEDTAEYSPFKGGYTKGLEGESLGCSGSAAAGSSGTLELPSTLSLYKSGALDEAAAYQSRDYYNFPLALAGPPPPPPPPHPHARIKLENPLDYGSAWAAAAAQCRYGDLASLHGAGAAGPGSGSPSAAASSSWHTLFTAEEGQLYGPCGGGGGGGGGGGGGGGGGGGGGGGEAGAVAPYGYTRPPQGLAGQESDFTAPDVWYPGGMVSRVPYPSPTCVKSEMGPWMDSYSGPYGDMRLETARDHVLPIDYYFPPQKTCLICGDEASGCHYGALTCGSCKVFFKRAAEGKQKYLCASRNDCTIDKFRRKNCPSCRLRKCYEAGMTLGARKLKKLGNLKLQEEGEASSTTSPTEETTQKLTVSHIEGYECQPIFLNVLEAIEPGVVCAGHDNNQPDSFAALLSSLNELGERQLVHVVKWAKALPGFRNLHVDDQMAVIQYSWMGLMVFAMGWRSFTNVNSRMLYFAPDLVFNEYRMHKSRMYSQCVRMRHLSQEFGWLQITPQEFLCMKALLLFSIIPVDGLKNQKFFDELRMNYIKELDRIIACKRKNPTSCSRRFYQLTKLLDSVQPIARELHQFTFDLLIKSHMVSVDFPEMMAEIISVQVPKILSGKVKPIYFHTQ
Chain of Glucocorticoid receptor (Homo sapiens) (P04150 whole entry, looked up): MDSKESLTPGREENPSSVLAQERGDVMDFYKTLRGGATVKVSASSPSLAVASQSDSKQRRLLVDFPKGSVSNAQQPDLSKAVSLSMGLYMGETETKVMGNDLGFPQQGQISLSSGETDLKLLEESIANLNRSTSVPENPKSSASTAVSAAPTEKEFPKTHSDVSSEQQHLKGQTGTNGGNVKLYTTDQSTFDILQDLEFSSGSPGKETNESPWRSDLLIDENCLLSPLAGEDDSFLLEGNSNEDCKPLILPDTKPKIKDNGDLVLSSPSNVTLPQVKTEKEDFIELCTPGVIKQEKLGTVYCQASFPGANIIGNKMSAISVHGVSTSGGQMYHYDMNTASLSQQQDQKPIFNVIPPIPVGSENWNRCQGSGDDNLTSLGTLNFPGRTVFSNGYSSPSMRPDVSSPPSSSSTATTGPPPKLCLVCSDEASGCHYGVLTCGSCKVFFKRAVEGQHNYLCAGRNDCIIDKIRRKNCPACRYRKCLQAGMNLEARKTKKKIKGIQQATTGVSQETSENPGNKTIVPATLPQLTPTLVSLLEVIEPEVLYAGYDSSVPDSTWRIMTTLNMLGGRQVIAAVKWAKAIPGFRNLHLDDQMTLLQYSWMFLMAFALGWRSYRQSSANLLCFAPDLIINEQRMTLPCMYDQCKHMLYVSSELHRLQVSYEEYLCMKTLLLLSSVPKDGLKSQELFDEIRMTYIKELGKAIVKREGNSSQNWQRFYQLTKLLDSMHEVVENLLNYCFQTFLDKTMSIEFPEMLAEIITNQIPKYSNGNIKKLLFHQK

BrCCc1ccccc1
inactive: outcome [1] | outcome [2] | outcome [3] | outcome [4] | outcome [5] | outcome [6] | outcome [7] | outcome [8] | Potency [9] | Potency [10] | Potency [11] | Potency [12] | Potency [13] | Potency [14] | Potency [15] | Potency [16] | Potency [17]

Brc1c(Br)c(Br)c(Br)c(Br)c1Br
inactive: fluorescence, % of fluorescein [1] -0.0363% [at 3.72 µM] | fluorescence, % of fluorescent control [2] 0.241% [at 3.72 µM] | activity change [3] 0.039% [at 3.72 µM] | fluorescence, % of fluorescent control [4] -0.398% [at 3.72 µM] | fluorescence, % of Rose Bengal [5] 0.0791% [at 3.72 µM] | fluorescence, % of fluorescent control [6] 0.0001% [at 3.72 µM] | fluorescence, % of fluorescein control [7] 0.0083% [at 3.72 µM] | fluorescence, % of fluorescent control [8] 0.182% [at 3.72 µM] | activation [9] 0.883% [at 6.9 µM] | activity change, negative = inhibition [10] 4.46% [at 7.04 µM] | viability change, negative = cytotoxic [11] -0.032% [at 7.04 µM] | activity change, negative = cytotoxicity [12] -12.6% [at 8.52 µM] | activity change, negative = cytotoxicity [14] 8.63% [at 8.55 µM] | activity change, negative = cytotoxicity [15] -0.0996% [at 7.04 µM] | viability change, negative = cytotoxic [16] 1.47% [at 8.47 µM]

Nc1c(Cl)c(F)nc(OCC(=O)O)c1Cl
inactive: outcome [1] | outcome [2] | outcome [3] | outcome [4] | outcome [5] | outcome [6] | outcome [7] | outcome [8] | Potency [9] | Potency [10] | Potency [11] | Potency [12] | Potency [14] | Potency [15] | outcome [18] | Potency [16]

C[C@H](N)C(=O)c1ccccc1
inactive: outcome [1] | outcome [2] | outcome [3] | outcome [4] | outcome [5] | outcome [6] | outcome [7] | outcome [8] | Potency [9] | Potency [10] | Potency [11] | Potency [12] | Potency [14] | Potency [15] | Potency [19] | outcome [20] | outcome [18] | Potency [16] | Potency [17]

CCOC(=O)CCl
inactive: outcome [1] | outcome [2] | outcome [3] | outcome [4] | outcome [5] | outcome [6] | outcome [7] | outcome [8] | Potency [9] | Potency [10] | Potency [11] | Potency [12] | Potency [13] | Potency [14] | Potency [15] | Potency [16]

N#CN=C1SCCN1Cc1ccc(Cl)nc1
inactive: outcome [1] | outcome [2] | outcome [3] | outcome [4] | outcome [5] | outcome [6] | outcome [7] | outcome [8] | Potency [9] | Potency [10] | Potency [11] | Potency [12] | Potency [13] | Potency [15] | Potency [16]

COC(=O)c1ccccc1CS(=O)(=O)NC(=O)Nc1nc(OC)cc(OC)n1
inactive: outcome [1] | outcome [2] | outcome [3] | outcome [4] | outcome [5] | outcome [6] | outcome [7] | outcome [8] | Potency [9] | Potency [10] | Potency [11] | Potency [12] | Potency [13] | Potency [14] | Potency [15] | Potency [16] | Potency [17]

BrCC1CO1 (stereo unspecified)
active: Potency [13] 61.4 µM
inactive: outcome [1] | outcome [2] | outcome [3] | outcome [4] | outcome [5] | outcome [6] | outcome [7] | outcome [8] | Potency [9] | Potency [10] | Potency [11] | Potency [12] | Potency [14] | Potency [15] | Potency [16]

CC(C)NCC(O)c1ccc([N+](=O)[O-])cc1 (stereo unspecified)
inactive: outcome [1] | outcome [2] | outcome [3] | outcome [4] | outcome [5] | outcome [6] | outcome [7] | outcome [8] | Potency [9] | Potency [10] | Potency [11] | Potency [12] | Potency [13] | Potency [14] | Potency [15] | Potency [16] | Potency [17]

Clc1ccc(C(Cl)(Cl)Cl)cn1
inactive: outcome [1] | outcome [2] | outcome [3] | outcome [4] | outcome [5] | outcome [6] | outcome [7] | outcome [8] | Potency [9] | Potency [10] | Potency [11] | Potency [12] | Potency [14] | Potency [15] | Potency [19] | outcome [20] | outcome [18] | Potency [16] | Potency [17]
active: Potency [13] 61.1 µM

CCCCCCCCBr
inactive: outcome [1] | outcome [2] | outcome [3] | outcome [4] | outcome [5] | outcome [6] | outcome [7] | outcome [8] | Potency [9] | Potency [10] | Potency [11] | Potency [12] | Potency [13] | Potency [14] | Potency [15] | Potency [16] | Potency [17]

COP(=O)(O)OC
inactive: outcome [1] | outcome [2] | outcome [3] | outcome [4] | outcome [5] | outcome [6] | outcome [7] | outcome [8] | Potency [9] | Potency [10] | Potency [11] | Potency [12] | Potency [13] | Potency [14] | Potency [15] | Potency [19] | outcome [20] | outcome [18] | Potency [16] | Potency [17]

CC(=O)OCC1=C(C(=O)O)N2C(=O)[C@@H](N)[C@H]2SC1
inactive: fluorescence, % of fluorescein [1] -0.0094% [at 18.6 µM] | fluorescence, % of fluorescent control [2] -0.0418% [at 18.6 µM] | activity change [3] 0.0026% [at 18.6 µM] | fluorescence, % of fluorescent control [4] 0.162% [at 18.6 µM] | fluorescence, % of Rose Bengal [5] 0.155% [at 18.6 µM] | fluorescence, % of fluorescent control [6] -0.0695% [at 18.6 µM] | fluorescence, % of fluorescein control [7] 0.161% [at 18.6 µM] | fluorescence, % of fluorescent control [8] 0.185% [at 18.6 µM] | Potency [9] | Potency [10] | Potency [11] | Potency [12] | Potency [13] | Potency [14] | Potency [15] | Potency [16]
